From PubChem
ASM inhibitor = human S-ASM enzyme inhibition | P17405 | placental ASM, HMU-PC fluorogenic substrate, 60 min | Potency, µM (titrated, usually from 57.5 µM), for the others: top-dose activity change, negative = inhibition, usual class: inhibitors | hit rate 0.006% among 340,000 | AID 504937; further: potency means the concentration at half of the fitted maximal effect
Target sequence (P17405 47-631 limits assumed): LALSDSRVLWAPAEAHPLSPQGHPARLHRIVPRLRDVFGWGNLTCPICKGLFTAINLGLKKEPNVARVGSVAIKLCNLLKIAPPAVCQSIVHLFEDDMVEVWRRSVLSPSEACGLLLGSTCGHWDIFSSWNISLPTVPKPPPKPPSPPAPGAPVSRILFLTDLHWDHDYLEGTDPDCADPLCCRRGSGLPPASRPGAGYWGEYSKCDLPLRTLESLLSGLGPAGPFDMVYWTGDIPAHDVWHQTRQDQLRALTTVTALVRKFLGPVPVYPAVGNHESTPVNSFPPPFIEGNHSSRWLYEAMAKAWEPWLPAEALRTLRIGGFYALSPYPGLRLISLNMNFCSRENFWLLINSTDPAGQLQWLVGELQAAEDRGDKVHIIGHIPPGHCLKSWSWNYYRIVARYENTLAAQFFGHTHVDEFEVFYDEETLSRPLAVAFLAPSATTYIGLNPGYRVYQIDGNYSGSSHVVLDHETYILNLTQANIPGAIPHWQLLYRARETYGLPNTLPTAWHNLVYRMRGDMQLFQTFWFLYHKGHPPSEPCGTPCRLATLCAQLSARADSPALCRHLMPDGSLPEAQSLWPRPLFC
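Human placenta-derived ASM enzyme was preincubated with compound for 10 minutes at room temperature, then given fluorogenic substrate HMU-PC0 (9 uM final) for 60 minutes at 37 °C; a pH 10 stop preceded fluorescence reading at Ex 386/Em 447 nm.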
TGFb SMAD3 inh = TGF-b pathway inhibition | HepG2 CAGA-GFP TGF-b/SMAD3 reporter, GFP fluorescence, 18 h; TGF-beta stimulated, 500 pg/mL final | Potency, µM (series often up to 46.1 µM), for the others: at the top dose activity, negative = inhibition, most hits filed as inhibitors | hit rate 1.2% among 410,000; further: potency means the concentration at half of the fitted maximal effect; on the % scale 0 is the no-effect control and ±100 the full control effect; nearly all actives have a fitted effect of over 65% in size
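Smad-responsive CAGA-GFP expression was quantified in HEPG2 cells exposed to compounds and 500 pg/mL final TGF-beta for 18 h at 37 degrees C; unstimulated wells defined full inhibition.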
HepG2 viability = kills HepG2 cells in TGF-b inhibitor counter-screen | AID 588856 | Potency, µM (top dose mostly 46.1 µM), for the others: top-dose activity change, negative = cytotoxicity, most hits filed as cytotoxic | hit rate 0.76% among 410,000 | HepG2 CAGA-GFP viability, ATP luminescence, 18 h; further: potency means the concentration at half of the fitted maximal effect
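HepG2 CAGA-GFP cells (1000/well, DMEM with 1% FBS) received compound, then TGF-beta at 500 pg/mL final, and were incubated 18 hours at 37 degrees C. Viability was read by CellTiter-Glo luminescence. Media-only wells were set as complete cell-killing and DMSO as no toxicity.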
TDP1 cell noCPT = qHTS for Inhibitors of human tyrosyl-DNA phosphodiesterase 1 (TDP1): qHTS in cells in absence of CPT; AID 686978, 2013; Potency, µM (top dose mostly 46.2 µM), without a hit: top-dose activity change, negative = growth inhibition, most hits filed as inhibitors; DT40 Tdp1-/- hTDP1 cells, no CPT, ATP luminescence, 48 h; hit rate 15% among 420,000; further: potency means the concentration at half of the fitted maximal effect; on the % scale 0 is the no-effect control and ±100 the full control effect; nearly all actives have a fitted effect of over 55% in size
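Stably hTDP1-transfected Tdp1-null chicken DT40 cells were treated with library compounds minus camptothecin and grown for at least 48 hr at 37 °C, after which cellular ATP was quantified by luminescence.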
DT40 TDP1 CPT = DT40-hTDP1 cell growth loss with CPT. chicken DT40 Tdp1-/-;hTDP1 cells + 20 nM CPT, ATP luminescence, 48 h. hit rate 12% among 420,000. Potency, µM (highest dose often 46.2 µM), for the others: top-dose activity change, negative = growth inhibition, hits mostly inhibitors; further: potency means the concentration at half of the fitted maximal effect; on the % scale 0 is the no-effect control and ±100 the full control effect; nearly all actives have a fitted effect of over 55% in size
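Cell growth measured by CellTiter-Glo luminescence after a minimum 48 h, 37 C compound exposure with 20 nM CPT in Tdp1-knockout DT40 cells stably expressing hTDP1, seeded 400/well; qHTS titration format.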
IL-1B inflam inh = inflammasome signaling inhibition, IL-1 beta readout | THP-1 LPS/ATP IL-1B secretion, AlphaLISA, 16 h; hits give low values | activity change, % at 57.5 µM | hit rate 4.7% among 360,000 | AID 743279; in the data active means activity change below about -50%; inconclusive means mostly about -30% to -49%; further: on the % scale 0 is the no-effect control and ±100 the full control effect
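THP-1 cells pretreated 1 hr with compounds (up to 57.5 uM final), then stimulated with LPS (250 ng/mL final) plus ATP (1.25 mM final); secreted IL-1B measured by AlphaLISA after 16 hr, decreased signal indicating inhibition.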
* hit, by the source's call. Compounds with a hit are over-represented: about 19% of the library has one in this group of screens. Unless noted, the call rests on the fitted dose curve; in most records, active means well fitted curve in the direction sought with a large enough effect; inconclusive means small, poorly fitted or top-dose-only effect, or another doubt; inactive means no such curve, though single readings can be large; an effect the other way counts as inactive or inconclusive.

What do the screens show for `Cc1cc2cc(CNC(=S)NCc3ccccc3)ccc2n1C`?
ASM inhibitor: -6%; TGFb SMAD3 inh: inconclusive; HepG2 viability: -34%; TDP1 cell noCPT: -28%; DT40 TDP1 CPT: 0%; IL-1B inflam inh: -11

How did CCCC1(c2ccccc2)NC(=O)N(CC(=O)NCc2ccc(OC)cc2)C1=O (stereo not drawn) do in these assays?
ASM inhibitor: 4%; TGFb SMAD3 inh: -17%; HepG2 viability: -6%; TDP1 cell noCPT: 18%; DT40 TDP1 CPT: -8%; IL-1B inflam inh: -12

What do the screens show for `O=C(C1CCN(S(=O)(=O)c2ccc3c(c2)OCCO3)CC1)N1CCc2ccccc21`?
ASM inhibitor: 0%; TGFb SMAD3 inh: -6%; HepG2 viability: 1%; TDP1 cell noCPT: 21µM*; DT40 TDP1 CPT: inconclusive; IL-1B inflam inh: -7

How did COc1cccc(NC(=O)CCC2CCN(C(=O)C3CC=CCC3)CC2)c1 (stereo not drawn) do in these assays?
ASM inhibitor: 2%; TGFb SMAD3 inh: -1%; HepG2 viability: -2%; TDP1 cell noCPT: inconclusive; DT40 TDP1 CPT: inconclusive; IL-1B inflam inh: 9

Results for O=C(NCc1ccccc1)C(c1ccc(-c2ccccc2)cc1)n1c(=O)c(-c2cc3ccccc3[nH]2)nc2ccccc21 (stereo not drawn) ?
TDP1 cell noCPT: 15µM*; DT40 TDP1 CPT: inconclusive; IL-1B inflam inh: 44

What do the screens show for `CCOc1cc(/C=N/Nc2nnc(C)n2N)ccc1OC(C)=O`?
ASM inhibitor: 13%; TGFb SMAD3 inh: -18%; HepG2 viability: -113%; TDP1 cell noCPT: 16µM*; DT40 TDP1 CPT: inconclusive; IL-1B inflam inh: 18

What do the screens show for `CCN(CC)CCn1c(SCC(=O)NCc2ccco2)nc2c(sc3ccccc32)c1=O`?
ASM inhibitor: 6%; TGFb SMAD3 inh: -13%; HepG2 viability: 2%; TDP1 cell noCPT: inconclusive; DT40 TDP1 CPT: inconclusive; IL-1B inflam inh: -19

What do the screens show for `O=C(NCc1ccc(F)cc1)C1CCN(S(=O)(=O)c2ccc(Cl)cc2)CC1`?
ASM inhibitor: 6%; TGFb SMAD3 inh: -4%; HepG2 viability: -12%; TDP1 cell noCPT: inconclusive; DT40 TDP1 CPT: 3%; IL-1B inflam inh: -21

What do the screens show for `Oc1ccc(NCc2ccccc2OCc2ccccc2Cl)cc1`?
HepG2 viability: -58%; TDP1 cell noCPT: 5.2µM*; DT40 TDP1 CPT: 15µM*

Results for CCN1CCN(C(C)C(=O)NC2CCCCC2)CC1 (stereo not drawn) ?
ASM inhibitor: -5%; TGFb SMAD3 inh: -10%; HepG2 viability: 17%; TDP1 cell noCPT: 0%; DT40 TDP1 CPT: -3%; IL-1B inflam inh: -10

What do the screens show for `CCOc1ccccc1N1CCN(CC(=O)Nc2nc(C)c(C(=O)N(C)C)s2)CC1`?
ASM inhibitor: 5%; TGFb SMAD3 inh: 6%; HepG2 viability: -9%; TDP1 cell noCPT: -3%; DT40 TDP1 CPT: -15%; IL-1B inflam inh: inactive

Results for CN(C)S(=O)(=O)N1CCN(S(=O)(=O)c2ccc(F)cc2)CC1 ?
ASM inhibitor: -2%; TGFb SMAD3 inh: 4%; HepG2 viability: -4%; TDP1 cell noCPT: -5%; DT40 TDP1 CPT: -14%; IL-1B inflam inh: -2

What do the screens show for `C/C(CC(=O)Nc1ccc([N+](=O)[O-])cc1)=N/NC(=O)C1CC12CCC2` (stereo not drawn)?
ASM inhibitor: 0%; TGFb SMAD3 inh: 7%; HepG2 viability: 0%; TDP1 cell noCPT: 11%; DT40 TDP1 CPT: 16%; IL-1B inflam inh: -14

How did Cc1ccccc1OCC(=O)Nc1cc(S(=O)(=O)N2CCOCC2)ccc1N1CCCC1 do in these assays?
ASM inhibitor: -4%; TGFb SMAD3 inh: -21%; HepG2 viability: -13%; TDP1 cell noCPT: inconclusive; DT40 TDP1 CPT: inconclusive; IL-1B inflam inh: -21

What do the screens show for `COC(=O)[C@@H](Cc1ccccc1)NC(=O)NCCc1ccc(OC)c(OC)c1`?
ASM inhibitor: 3%; TGFb SMAD3 inh: 2%; HepG2 viability: -3%; TDP1 cell noCPT: -34%; DT40 TDP1 CPT: -2%; IL-1B inflam inh: 3

What do the screens show for `O=[N+]([O-])c1ccc(CS(=O)(=O)c2ncn[nH]2)cc1`?
ASM inhibitor: -2%; TGFb SMAD3 inh: 0%; HepG2 viability: -1%; TDP1 cell noCPT: -4%; DT40 TDP1 CPT: 28%; IL-1B inflam inh: 7

How did COCCCCC(=NOCCN)c1ccc(C(F)(F)F)cc1 do in these assays?
TDP1 cell noCPT: 24µM*; DT40 TDP1 CPT: 13µM*

What do the screens show for `COC(=O)c1ccc2c(c1)NC(=O)C(N1CCOCC1)S2` (stereo not drawn)?
ASM inhibitor: 0%; TGFb SMAD3 inh: 6%; HepG2 viability: 2%; TDP1 cell noCPT: -17%; DT40 TDP1 CPT: -15%; IL-1B inflam inh: -13

What do the screens show for `Cc1cccc(NC(=O)CS(=O)(=O)c2cn(CC(=O)N3CCOCC3)c3ccccc23)c1`?
ASM inhibitor: 2%; TGFb SMAD3 inh: 14%; HepG2 viability: 25%; TDP1 cell noCPT: 2.3µM*; DT40 TDP1 CPT: 0.52µM*; IL-1B inflam inh: -18

What do the screens show for `O=C(CSc1nncn1-c1ccccc1)Nc1ccc(N2CCOCC2)cc1`?
ASM inhibitor: -2%; TGFb SMAD3 inh: inconclusive; HepG2 viability: -1%; TDP1 cell noCPT: 13µM*; DT40 TDP1 CPT: 23µM*; IL-1B inflam inh: -6

How did O=C(Cc1ccccc1)NCc1cccnc1 do in these assays?
ASM inhibitor: 5%; TGFb SMAD3 inh: 0%; HepG2 viability: 5%; TDP1 cell noCPT: -19%; DT40 TDP1 CPT: 5%; IL-1B inflam inh: 5

How did FC(F)(F)c1ccc(N/N=C/c2cccnc2)nc1 do in these assays?
ASM inhibitor: -2%; TGFb SMAD3 inh: -12%; HepG2 viability: -21%; TDP1 cell noCPT: inconclusive; DT40 TDP1 CPT: -23%; IL-1B inflam inh: -97*

Results for NC(Cc1ccc(Cl)cc1)c1csc(Nc2cc(Oc3ccccc3)ncn2)n1 (stereo not drawn) ?
TGFb SMAD3 inh: inconclusive; HepG2 viability: -114%; TDP1 cell noCPT: inconclusive; DT40 TDP1 CPT: -106%; IL-1B inflam inh: -69*
